A short description of experiment [1]: cAMP Responsive Elements (CRE) small molecule antagonists, cell-based qHTS assay: qHTS cell viability counter screen (AID 2060913). Further: nearly all actives have a fitted effect of over 40% in size. The method in brief:
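HEK293T CRE-bla, 2,000 cells/well, 18 h preincubation; cpd in DMSO + NKH477 0.25 uM final, 3 h 37 C/5% CO2; LiveBLAzer 2 h RT, then CellTiter-Glo 30 min RT, luminescence.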
Background: In qHTS, concentration-response curves come from the screen itself.

The nature of experiment [2]: cAMP Responsive Elements (CRE) small molecule agonists, cell-based qHTS assay: qHTS cell viability counter screen (AID 2060914).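 Further: viability read after 3 h of compound exposure; nearly all actives have a fitted effect of over 50% in size.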 The method in brief:
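CRE-bla HEK 293T cells, plated 18 h at 37 °C, were exposed to compounds for 3 h at 37 °C/5% CO2. Viability was then measured in the same wells by CellTiter-Glo luminescence after 30 min at room temperature.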

SMILES strings stand for the structures. Records with an inconclusive call do not appear. Unmarked numbers belong to inactive results. The source made the active and inactive calls. The call rests on the fitted dose curve; in most records, active means well fitted cell-killing curve with a large enough effect in the repeat runs; inconclusive means weak or mixed curves, or effect the other way; inactive means flat fitted curve, though single readings scatter.
On the % scale 0 is the no-effect control and ±100 the full control effect.

Turning to `CCCCCCCCCCCl`, the Potency result in experiment [1] and in experiment [2] was “inactive” in each case.

Turning to `OC1OCCOC1O` (configuration not stated), the Potency entry in experiment [1] and in experiment [2] was “inactive” in each case.

Consider `CCC(O)OCCCOC` (configuration not stated), for which the Potency result in experiment [1] and in experiment [2] was “inactive” throughout.

Regarding `CC(=O)OC(C)OC(=O)C(C)c1ccc(-c2ccccc2)c(F)c1` (configuration not stated), the Potency entry in experiment [1] and in experiment [2] was “inactive” each time.

For `CC1=C2[C@H](/C=C(\C)C(=O)O)CC[C@@H](C)[C@H]2CC1`, the Potency entry in experiment [1] and in experiment [2] was “inactive” each time.

For `CC(C[N+](C)(C)C)OC(N)=O` (configuration not stated), the Potency entry in experiment [1] and in experiment [2] was “inactive” in each case.

Regarding `CN(C)Cc1ccccc1`, the Potency entry in experiment [1] and in experiment [2] was “inactive” in each case.

Turning to `CCC(=O)O[C@]1(C(=O)CCl)[C@@H](C)C[C@H]2[C@@H]3CCC4=CC(=O)C=C[C@]4(C)[C@@]3(F)[C@@H](O)C[C@@]21C`, the Potency result in experiment [1] and in experiment [2] was “inactive” in each case.

For `C[C@@H](O)[C@H]1C(=O)N2C(C(=O)O)=C([C@H]3CCCO3)S[C@H]12`, the Potency result in experiment [1] and in experiment [2] was “inactive” in each case.

Turning to `O=Cc1cccc([N+](=O)[O-])c1`, the Potency entry in experiment [1] and in experiment [2] was “inactive” throughout.

Take `Cc1[nH]c(=O)c(C#N)cc1-c1ccncc1`: the Potency entry in experiment [1] and in experiment [2] was “inactive” in each case.

With `COc1cc(C)ccc1O`, the Potency entry in experiment [1] and in experiment [2] was “inactive” each time.

`Cc1ccc(C(C)(C)C)c(O)c1`: the Potency result in experiment [1] and in experiment [2] was “inactive” each time.

`O=Cc1ccc([N+](=O)[O-])cc1`: the Potency result in experiment [1] and in experiment [2] was “inactive” each time.

For `CCOC(=O)C(=O)CCCCCCl`, the Potency entry in experiment [1] and in experiment [2] was “inactive” throughout.

On to `COC=O`, for which, in experiment [1], the viability change, negative = cytotoxic is -17.9% [at 8.39 µM]. Further, the activity change, negative = cytotoxicity in experiment [2] is -1.81% [at 8.39 µM].

As for `COc1ccc(OC)c(C(O)CNC(=O)CN)c1` (configuration not stated), the Potency result in experiment [1] and in experiment [2] was “inactive” each time.

In the case of `CC1=C(C=O)C(C)(C)CCC1`, the Potency entry in experiment [1] and in experiment [2] was “inactive” in each case.

Turning to `CC(C)(C)OC(=O)c1ccc(O)cc1`, the Potency entry in experiment [1] and in experiment [2] was “inactive” in each case.

On to `C[Si](C)(CCCN)O[Si](C)(C)CCCN`, for which the Potency result in experiment [1] and in experiment [2] was “inactive” in each case.

On to `CN(C)CCn1nnnc1SCC1=C(C(=O)O)N2C(=O)[C@@H](NC(=O)Cc3csc(N)n3)[C@H]2SC1`, for which the Potency entry in experiment [1] and in experiment [2] was “inactive” in each case.

As for `O=c1c(-c2ccc(O)cc2)coc2cc(O)cc(O)c12`, the Potency entry in experiment [1] and in experiment [2] was “inactive” throughout.

For `O=C(O)c1ccccc1`, the Potency result in experiment [1] and in experiment [2] was “inactive” in each case.

On to `Cc1ccccc1C`, for which the Potency result in experiment [1] and in experiment [2] was “inactive” each time.

As to `COC(=O)c1ccc(C(=O)O)cc1`, the Potency entry in experiment [1] and in experiment [2] was “inactive” throughout.

`Cc1c(C)c2c(c(C)c1OC(=O)CCC(=O)O)CC[C@@](C)(CCC[C@H](C)CCC[C@H](C)CCCC(C)C)O2`: the Potency result in experiment [1] and in experiment [2] was “inactive” in each case.

For the molecule `CCC(CC)C(=O)O`, the Potency entry in experiment [1] and in experiment [2] was “inactive” each time.

With `Cc1cc(C)cc(N)c1`, the Potency entry in experiment [1] and in experiment [2] was “inactive” throughout.

Regarding `CCCCCCOC(=O)CCCCC(=O)OCCCCCC`, the Potency result in experiment [1] and in experiment [2] was “inactive” throughout.

Regarding `CO[C@@]1(NC(=O)CSC[C@@H](N)C(=O)O)C(=O)N2C(C(=O)O)=C(CSc3nnnn3C)CS[C@@H]21`, the Potency entry in experiment [1] and in experiment [2] was “inactive” in each case.

For `Cc1c(C)c2c(c(C)c1OC(=O)c1cccnc1)CC[C@@](C)(CCC[C@H](C)CCC[C@H](C)CCCC(C)C)O2`, the Potency entry in experiment [1] and in experiment [2] was “inactive” throughout.

With `O=C(O)c1ccc(C(=O)O)cc1`, the Potency entry in experiment [1] and in experiment [2] was “inactive” in each case.

Turning to `CC(C)Oc1ccc2c(=O)c(-c3ccccc3)coc2c1`, the Potency result in experiment [1] and in experiment [2] was “inactive” in each case.

Regarding `CC[C@]1(O)C[C@H]2CN(CCc3c([nH]c4ccccc34)[C@@](C(=O)OC)(c3cc4c(cc3OC)N(C=O)[C@H]3[C@@](O)(C(=O)OC)[C@H](OC(C)=O)[C@]5(CC)C=CCN6CC[C@]43[C@@H]65)C2)C1`, the Potency entry in experiment [1] and in experiment [2] was “inactive” throughout.

Regarding `CC(C)CCCCOC(=O)c1ccccc1C(=O)OCCCCC(C)C`, the Potency entry in experiment [1] and in experiment [2] was “inactive” in each case.

As to `CCCCCCCCCCCCCCBr`, the Potency result in experiment [1] and in experiment [2] was “inactive” in each case.

Take `OCCCc1cccnc1`: the Potency entry in experiment [1] and in experiment [2] was “inactive” each time.

For the molecule `Oc1ccc(O)c2c(O)cccc12`, the Potency entry in experiment [1] and in experiment [2] was “inactive” each time.

Take `Nc1c2c(nc3c1CCC3)CCCC2`: the Potency result in experiment [1] and in experiment [2] was “inactive” in each case.

Consider `O=C(O)c1cc(C(=O)O)cc([N+](=O)[O-])c1`, for which the Potency result in experiment [1] and in experiment [2] was “inactive” throughout.

For `Cc1cccc(C)c1NC(=O)c1cc(S(N)(=O)=O)c(Cl)cc1O`, the Potency entry in experiment [1] and in experiment [2] was “inactive” each time.

As to `CCOC(=O)C(C)Oc1ccc(Oc2nc3ccc(Cl)cc3o2)cc1` (configuration not stated), the Potency entry in experiment [1] and in experiment [2] was “inactive” throughout.

As for `Cc1cc(=O)oc2cc(O)ccc12`, the Potency result in experiment [1] and in experiment [2] was “inactive” in each case.

Take `CN(C)c1ccc(C=O)cc1`: the Potency entry in experiment [1] and in experiment [2] was “inactive” each time.

Turning to `CC(C)(C)OCC1CO1` (configuration not stated), the Potency result in experiment [1] and in experiment [2] was “inactive” each time.

For the molecule `CC1(C)[C@@H]2CC[C@@]1(C)[C@H](O)C2`, the Potency entry in experiment [1] and in experiment [2] was “inactive” in each case.

Turning to `CCN(CC)CCN`, the Potency result in experiment [1] and in experiment [2] was “inactive” each time.

As to `c1ccc2cnncc2c1`, the Potency entry in experiment [1] and in experiment [2] was “inactive” in each case.

Turning to `O=C(O)c1ccc(S(=O)(=O)O)cc1C(=O)O`, the Potency result in experiment [1] and in experiment [2] was “inactive” in each case.

As for `CC1=CC(=O)c2ccccc2C1=O`, the Potency result in experiment [1] and in experiment [2] was “inactive” throughout.

Regarding `CN(C)CCCNCCC#N`, the Potency result in experiment [1] and in experiment [2] was “inactive” each time.

For `CC(CCc1ccc(O)cc1)NCCc1ccc(O)c(O)c1` (configuration not stated), the Potency entry in experiment [1] and in experiment [2] was “inactive” throughout.

Take `C=CCNCC=C`: the Potency entry in experiment [1] and in experiment [2] was “inactive” throughout.

`O=C(Cl)c1cccc(C(=O)Cl)c1`: the Potency result in experiment [1] and in experiment [2] was “inactive” throughout.

Turning to `CCCC1CCOC(C)S1` (configuration not stated), the Potency entry in experiment [1] and in experiment [2] was “inactive” in each case.

With `CCCCCCCCCCCCCCCC`, the Potency result in experiment [1] and in experiment [2] was “inactive” in each case.

The record behind these values is PubChem BioAssay (Tox21).
